{"source": "PubChem BioAssay (EPA / NIEHS)", "key": {"[1]": {"test_system": "rat Monoamine Oxidase, MAO-A, Central (MAOAC), gene 29253", "assay": "NVS_ENZ_rMAOAC: NovaScreen (NVS) Enzymatic Assay for rat Monoamine Oxidase, MAO-A, Central (MAOAC) (AID 2283243);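 further: potency refers to inhibition seen as signal drop below DMSO baseline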", "outline": "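Enzyme from rat brain, cell-free radiodetection format. Counts taken at 1.5 h; activity fitted against DMSO baseline, loss of signal marking inhibition. Confirmatory concentration series followed the 25 uM duplicate screen.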"}, "[2]": {"target": "human Serotonin, 5-Hydroxytryptamine Receptor 5A (5HT5A), HTR5A (gene 3361) (UniProt P47898)", "sequence (P47898 whole entry, looked up)": "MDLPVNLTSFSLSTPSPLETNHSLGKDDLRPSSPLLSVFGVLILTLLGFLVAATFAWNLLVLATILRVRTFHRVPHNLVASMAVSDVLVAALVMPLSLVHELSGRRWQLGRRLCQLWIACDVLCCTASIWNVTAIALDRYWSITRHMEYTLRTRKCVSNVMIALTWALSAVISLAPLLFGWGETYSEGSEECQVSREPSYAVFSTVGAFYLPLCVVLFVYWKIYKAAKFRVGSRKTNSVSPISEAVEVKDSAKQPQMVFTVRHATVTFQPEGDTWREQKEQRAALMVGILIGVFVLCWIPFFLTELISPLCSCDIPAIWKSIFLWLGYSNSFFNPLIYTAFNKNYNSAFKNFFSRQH", "assay": "NVS_GPCR_h5HT5A: NovaScreen (NVS) G Protein-Coupled Receptor Assay for human Serotonin, 5-Hydroxytryptamine Receptor 5A (5HT5A) (AID 2283251)", "outline": "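Membranes from HEK293 cells, radioligand binding read by filtration and scintillation after 1 h. Single-concentration duplicate testing at 25 uM, then concentration-response for actives; positive-direction fitting relative to DMSO.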"}, "[3]": {"target": "human Serotonin, 5-Hydroxytryptamine Receptor 7 (5HT7), HTR7 (gene 3363) (UniProt P34969)", "sequence (P34969 whole entry, looked up)": "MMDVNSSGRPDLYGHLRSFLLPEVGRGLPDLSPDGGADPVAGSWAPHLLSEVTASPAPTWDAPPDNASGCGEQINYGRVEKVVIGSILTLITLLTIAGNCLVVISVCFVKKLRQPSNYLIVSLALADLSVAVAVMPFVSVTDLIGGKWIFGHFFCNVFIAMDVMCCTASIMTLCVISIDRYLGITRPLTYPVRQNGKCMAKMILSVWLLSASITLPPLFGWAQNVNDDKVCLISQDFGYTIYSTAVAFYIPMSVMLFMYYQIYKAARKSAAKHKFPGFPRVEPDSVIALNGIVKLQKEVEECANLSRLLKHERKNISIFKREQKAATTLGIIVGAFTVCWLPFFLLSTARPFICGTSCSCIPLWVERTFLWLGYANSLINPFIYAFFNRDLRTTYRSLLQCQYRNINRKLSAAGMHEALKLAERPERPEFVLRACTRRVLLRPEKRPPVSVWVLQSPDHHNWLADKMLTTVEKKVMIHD", "assay": "NVS_GPCR_h5HT7: NovaScreen (NVS) G Protein-Coupled Receptor Assay for human Serotonin, 5-Hydroxytryptamine Receptor 7 (5HT7) (AID 2283255)", "outline": "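Filter-bound radioactivity counted after 1 h, with loss of specific radioligand binding fitted against DMSO. Membrane protein came from CHO cells expressing human 5HT7. Chemicals were tested first at 25 uM in duplicate, then in concentration series if active.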"}, "[4]": {"target": "human Adrenergic, Alpha 2A Receptor (Adra2A), ADRA2A (gene 150) (UniProt P08913)", "sequence (P08913 whole entry, looked up)": "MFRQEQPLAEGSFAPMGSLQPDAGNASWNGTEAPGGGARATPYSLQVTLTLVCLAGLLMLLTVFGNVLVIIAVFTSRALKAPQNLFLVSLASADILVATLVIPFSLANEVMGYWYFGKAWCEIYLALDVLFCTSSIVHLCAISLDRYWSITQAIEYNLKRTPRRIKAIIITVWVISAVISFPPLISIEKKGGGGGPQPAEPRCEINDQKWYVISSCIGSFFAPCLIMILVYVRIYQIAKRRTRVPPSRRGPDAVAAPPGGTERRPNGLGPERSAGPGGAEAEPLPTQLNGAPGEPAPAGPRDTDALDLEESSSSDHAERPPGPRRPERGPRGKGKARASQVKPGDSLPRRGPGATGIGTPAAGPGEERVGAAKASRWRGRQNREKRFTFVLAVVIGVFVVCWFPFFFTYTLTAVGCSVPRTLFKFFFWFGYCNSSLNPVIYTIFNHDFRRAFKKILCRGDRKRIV", "assay": "NVS_GPCR_hAdra2A: NovaScreen (NVS) G Protein-Coupled Receptor Assay for human Adrenergic, Alpha 2A Receptor (Adra2A) (AID 2283257)", "outline": "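Displacement of a specific radioligand from HT29 membrane protein was counted by filter scintillation after 1 h. Compounds were screened in duplicate at 25 uM, and actives were retested in concentration series. Fitting was positive-direction against DMSO.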"}, "[5]": {"target": "human Adrenergic, Alpha 2c Receptor (Adra2C), ADRA2C (gene 152) (UniProt P18825)", "sequence (P18825 whole entry, looked up)": "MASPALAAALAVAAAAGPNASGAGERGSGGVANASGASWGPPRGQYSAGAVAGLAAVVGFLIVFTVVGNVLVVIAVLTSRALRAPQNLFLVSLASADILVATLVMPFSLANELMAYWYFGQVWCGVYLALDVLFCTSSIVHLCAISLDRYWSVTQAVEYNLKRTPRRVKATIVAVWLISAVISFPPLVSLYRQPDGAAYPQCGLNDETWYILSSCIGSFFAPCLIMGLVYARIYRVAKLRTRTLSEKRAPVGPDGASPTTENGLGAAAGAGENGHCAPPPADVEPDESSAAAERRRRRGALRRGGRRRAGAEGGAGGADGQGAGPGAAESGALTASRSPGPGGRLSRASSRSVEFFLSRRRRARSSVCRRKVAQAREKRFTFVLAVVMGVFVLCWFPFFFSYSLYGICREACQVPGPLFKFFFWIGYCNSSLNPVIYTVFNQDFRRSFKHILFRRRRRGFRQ", "assay": "NVS_GPCR_hAdra2C: NovaScreen (NVS) G Protein-Coupled Receptor Assay for human Adrenergic, Alpha 2c Receptor (Adra2C) (AID 2283259)", "outline": "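Screened first in duplicate at 25 uM, with actives then run as concentration series. Membranes from Sf9 cells were exposed for 1 h, and displacement of radioligand was counted after filtration, using DMSO as baseline.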"}, "[6]": {"target": "human Adrenergic, Beta 3 Receptor (Adrb3), ADRB3 (gene 155) (UniProt P13945)", "sequence (P13945 whole entry, looked up)": "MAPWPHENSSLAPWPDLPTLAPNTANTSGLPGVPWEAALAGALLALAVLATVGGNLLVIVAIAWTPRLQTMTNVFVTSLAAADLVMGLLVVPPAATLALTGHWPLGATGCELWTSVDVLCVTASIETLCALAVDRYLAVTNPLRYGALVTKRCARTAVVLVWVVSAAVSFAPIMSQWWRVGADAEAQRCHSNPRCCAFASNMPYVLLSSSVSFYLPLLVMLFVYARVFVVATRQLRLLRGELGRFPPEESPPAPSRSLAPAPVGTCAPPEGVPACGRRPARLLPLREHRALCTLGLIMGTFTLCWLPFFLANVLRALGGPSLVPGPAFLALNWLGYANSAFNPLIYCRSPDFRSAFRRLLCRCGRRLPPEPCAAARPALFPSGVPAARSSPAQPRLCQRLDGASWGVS", "assay": "NVS_GPCR_hAdrb3: NovaScreen (NVS) G Protein-Coupled Receptor Assay for human Adrenergic, Beta 3 Receptor (Adrb3) (AID 2283262)", "outline": "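A cell-free filter binding assay read by scintillation counting, with displacement of a specific radioligand measured after 1 hour. The receptor source was SK-N-MC extracts (cells pretreated with isoproterenol and 8-bromo-cAMP). Compounds were first tested at 25 uM in duplicate and then in concentration series.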"}, "[7]": {"target": "human Adenosine A2a Receptor (AdoRA2a), ADORA2A (gene 135) (UniProt P29274)", "sequence (P29274 whole entry, looked up)": "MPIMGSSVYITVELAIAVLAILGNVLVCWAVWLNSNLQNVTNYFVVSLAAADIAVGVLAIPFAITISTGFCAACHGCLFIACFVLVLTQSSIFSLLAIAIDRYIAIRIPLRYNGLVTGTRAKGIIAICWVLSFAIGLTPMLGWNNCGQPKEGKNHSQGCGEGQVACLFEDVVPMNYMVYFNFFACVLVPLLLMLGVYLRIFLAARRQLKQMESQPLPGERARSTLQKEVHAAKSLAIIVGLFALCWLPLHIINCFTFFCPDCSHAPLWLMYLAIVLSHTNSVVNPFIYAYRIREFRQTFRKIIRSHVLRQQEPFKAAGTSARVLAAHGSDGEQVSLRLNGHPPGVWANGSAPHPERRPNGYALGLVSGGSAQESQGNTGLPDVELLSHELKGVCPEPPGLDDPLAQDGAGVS", "assay": "NVS_GPCR_hAdoRA2a: NovaScreen (NVS) G Protein-Coupled Receptor Assay for human Adenosine A2a Receptor (AdoRA2a) (AID 2283256)", "outline": "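Compounds screened in duplicate at 25 uM, with actives followed up in concentration series, for displacement of a radioligand from HEK293-derived receptor protein. Bound counts read by filter scintillation at 1.5 hours, DMSO as baseline.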"}, "[8]": {"target": "bovine Dopamine Receptor (DR), Non-selective Binding, DRD1 (gene 281125) (UniProt Q95136)", "sequence (Q95136 whole entry, looked up)": "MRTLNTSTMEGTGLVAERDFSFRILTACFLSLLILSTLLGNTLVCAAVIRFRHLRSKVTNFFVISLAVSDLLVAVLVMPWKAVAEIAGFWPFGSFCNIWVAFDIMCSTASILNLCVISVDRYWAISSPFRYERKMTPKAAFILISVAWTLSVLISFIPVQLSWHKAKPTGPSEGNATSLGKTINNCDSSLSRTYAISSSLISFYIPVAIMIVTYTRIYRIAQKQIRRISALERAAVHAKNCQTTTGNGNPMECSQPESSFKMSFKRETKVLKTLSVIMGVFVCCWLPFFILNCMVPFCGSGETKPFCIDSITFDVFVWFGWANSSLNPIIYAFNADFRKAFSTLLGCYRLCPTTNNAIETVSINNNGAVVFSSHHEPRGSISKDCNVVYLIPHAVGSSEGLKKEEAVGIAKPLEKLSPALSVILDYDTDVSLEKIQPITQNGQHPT", "assay": "NVS_GPCR_bDR_NonSelective: NovaScreen (NVS) G Protein-Coupled Receptor Assay for bovine Dopamine Receptor (DR), Non-selective Binding (AID 2283241)", "outline": "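Filter-based radioligand binding with bovine striatal membrane, incubated 1 h; DMSO as negative baseline. Initial duplicate single-point test at 25 uM preceded concentration series for actives.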"}, "[9]": {"target": "guinea pig Leukotriene D4 Receptor (LTD4), CYSLTR1 (gene 100135514) (UniProt Q2NNR5)", "sequence (Q2NNR5 whole entry, looked up)": "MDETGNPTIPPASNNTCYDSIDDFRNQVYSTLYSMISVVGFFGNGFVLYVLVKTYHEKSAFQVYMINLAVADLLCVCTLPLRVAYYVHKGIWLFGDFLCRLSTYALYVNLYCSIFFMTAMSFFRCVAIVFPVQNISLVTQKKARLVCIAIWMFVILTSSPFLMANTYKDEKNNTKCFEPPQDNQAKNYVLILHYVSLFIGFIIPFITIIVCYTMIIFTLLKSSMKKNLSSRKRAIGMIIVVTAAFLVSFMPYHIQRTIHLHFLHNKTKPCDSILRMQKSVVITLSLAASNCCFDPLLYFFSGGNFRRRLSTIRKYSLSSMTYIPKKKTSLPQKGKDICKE", "assay": "NVS_GPCR_gLTD4: NovaScreen (NVS) G Protein-Coupled Receptor Assay for guinea pig Leukotriene D4 Receptor (LTD4) (AID 2283248)", "outline": "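Guinea pig lung membrane preparation; bound radioligand measured by filter scintillation after 1 h, loss of signal versus DMSO marking displacement. Compounds tested at 25 uM in duplicate, hits retested to max 50 uM.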"}, "[10]": {"target": "rat Monoamine Oxidase, MAO-B, Peripheral (MAOBP), Maob (gene 25750) (UniProt P19643)", "sequence (P19643 whole entry, looked up)": "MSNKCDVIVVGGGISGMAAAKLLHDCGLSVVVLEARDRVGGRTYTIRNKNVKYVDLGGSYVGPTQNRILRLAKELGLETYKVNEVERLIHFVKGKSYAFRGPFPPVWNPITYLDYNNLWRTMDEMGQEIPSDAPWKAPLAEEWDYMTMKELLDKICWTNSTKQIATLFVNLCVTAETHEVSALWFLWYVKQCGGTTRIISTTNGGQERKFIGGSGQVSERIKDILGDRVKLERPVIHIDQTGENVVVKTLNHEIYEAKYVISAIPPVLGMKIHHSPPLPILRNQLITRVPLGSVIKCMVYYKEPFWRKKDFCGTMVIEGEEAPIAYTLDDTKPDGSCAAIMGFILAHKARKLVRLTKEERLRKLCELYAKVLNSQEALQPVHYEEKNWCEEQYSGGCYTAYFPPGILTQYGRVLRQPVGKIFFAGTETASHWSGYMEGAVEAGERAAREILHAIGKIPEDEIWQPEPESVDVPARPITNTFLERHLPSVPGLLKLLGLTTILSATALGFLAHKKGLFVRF", "assay": "NVS_ENZ_rMAOBP: NovaScreen (NVS) Enzymatic Assay for rat Monoamine Oxidase, MAO-B, Peripheral (MAOBP) (AID 2283242)"}, "[11]": {"target": "guinea pig Opioid, Kappa 1 Receptor (OpiateK), OPRK1 (gene 100135587) (UniProt P41144)", "sequence (P41144 whole entry, looked up)": "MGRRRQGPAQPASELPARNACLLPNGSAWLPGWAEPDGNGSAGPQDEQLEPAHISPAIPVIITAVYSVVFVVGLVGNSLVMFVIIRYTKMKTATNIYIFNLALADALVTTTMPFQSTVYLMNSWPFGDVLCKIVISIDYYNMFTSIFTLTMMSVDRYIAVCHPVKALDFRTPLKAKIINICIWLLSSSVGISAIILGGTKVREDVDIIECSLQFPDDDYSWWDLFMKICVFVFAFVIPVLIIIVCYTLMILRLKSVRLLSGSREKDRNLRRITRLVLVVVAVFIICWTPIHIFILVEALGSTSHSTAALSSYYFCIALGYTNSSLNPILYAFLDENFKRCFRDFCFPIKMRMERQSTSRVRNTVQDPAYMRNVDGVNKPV", "assay": "NVS_GPCR_gOpiateK: NovaScreen (NVS) G Protein-Coupled Receptor Assay for guinea pig Opioid, Kappa 1 Receptor (OpiateK) (AID 2283252)", "outline": "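Radioligand binding to kappa opioid receptor in guinea pig cerebellar membranes, read by filtration and scintillation at 2 h. Compounds first tested in duplicate at 25 uM, then actives in concentration series; signal loss fitted against DMSO.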"}, "[12]": {"test_system": "bovine Histamine 1 Receptor (H1), gene 281231", "assay": "NVS_GPCR_bH1: NovaScreen (NVS) G Protein-Coupled Receptor Assay for bovine Histamine 1 Receptor (H1) (AID 2283246)", "outline": "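Hits from a 25 uM duplicate primary screen were retested in concentration series (top 50 uM); binding measured as scintillation-counted displacement of radioligand from bovine cerebellar membranes after 1 h, normalised to DMSO.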"}, "[13]": {"target": "Adenosine receptor A1 (Bos taurus) (UniProt P28190)", "sequence (P28190 whole entry, looked up)": "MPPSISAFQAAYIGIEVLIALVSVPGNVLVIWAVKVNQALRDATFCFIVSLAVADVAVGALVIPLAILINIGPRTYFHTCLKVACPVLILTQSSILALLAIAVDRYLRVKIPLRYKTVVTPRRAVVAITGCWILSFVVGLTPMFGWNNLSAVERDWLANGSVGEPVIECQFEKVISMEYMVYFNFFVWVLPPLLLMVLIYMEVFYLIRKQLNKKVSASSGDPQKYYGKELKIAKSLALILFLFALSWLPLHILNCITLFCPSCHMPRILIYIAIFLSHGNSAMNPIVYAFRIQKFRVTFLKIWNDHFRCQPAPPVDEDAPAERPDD", "assay": "NVS_GPCR_bAdoR_NonSelective: NovaScreen (NVS) G Protein-Coupled Receptor Assay for bovine Adenosine Receptor (AdoR), Non-selective Binding (AID 2283244)", "outline": "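Cell-free binding with membranes from bovine striatum: radioligand displaced by test chemical, read after 1 h by filtration and scintillation. Single-point 25 uM duplicate primary, 50 uM top concentration in follow-up curves, DMSO baseline.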"}}, "note": "Several values for one entry are separate records, joined by “and”; a condition that tells them apart may be missing. Equal values may be shown once. Inconclusive results are not listed. A structure can be active in one record and inactive in another. Activity calls are given as the source filed them. How the source made its calls: active means hit-call score of the fitted dose curve at least 0.9, where 1 is the maximum; inconclusive means response in the unintended direction; inactive means score below 0.9."}
{"smiles": "O=C(Nc1ccccc1)Nc1ccnc(Cl)c1", "values": [{"measurement": "AC50", "setting": "[1]", "value": "25 µM (active)"}, {"measurement": "AC50", "setting": "[2]", "value": "7.13 µM (active)"}, {"measurement": "AC50", "setting": "[3]", "value": "14.1 µM (active)"}, {"measurement": "AC50", "setting": "[4]", "value": "11.6 µM (active)"}, {"measurement": "AC50", "setting": "[5]", "value": "11.2 µM (active)"}, {"measurement": "outcome", "setting": "[6]", "value": "inactive"}]}
{"smiles": "Oc1ccccc1-c1ccccc1", "values": [{"measurement": "AC50", "setting": "[1]", "value": "25 µM (active)"}, {"measurement": "outcome", "setting": "[3]", "value": "inactive"}, {"measurement": "outcome", "setting": "[7]", "value": "inactive"}]}
{"smiles": "CCCCOC(=O)c1ccccc1C(=O)OCCCC", "values": [{"measurement": "outcome", "setting": "[8]", "value": "inactive"}]}
{"smiles": "COC(=O)c1ccccc1C(=O)OC", "values": [{"measurement": "outcome", "setting": "[1]", "value": "inactive"}]}
{"smiles": "CCON=C(CC)C1=C(O)CC(c2c(C)cc(C)cc2C)CC1=O", "note": "(stereo not drawn)", "values": [{"measurement": "AC50", "setting": "[9]", "value": "4.89 µM (active)"}, {"measurement": "outcome", "setting": "[2]", "value": "inactive"}, {"measurement": "AC50", "setting": "[4]", "value": "4.3 µM (active)"}]}
{"smiles": "COc1nc(C)nc(NC(=O)NS(=O)(=O)c2ccccc2CCC(F)(F)F)n1", "values": [{"measurement": "outcome", "setting": "[2]", "value": "inactive"}]}
{"smiles": "COC(=O)C=C(C)OP(=O)(OC)OC", "values": [{"measurement": "outcome", "setting": "[10]", "value": "inactive"}]}
{"smiles": "CC1COC(Cn2cncn2)(c2ccc(Oc3ccc(Cl)cc3)cc2Cl)O1", "note": "(stereo not drawn)", "values": [{"measurement": "AC50", "setting": "[1]", "value": "1.8 µM (active)"}, {"measurement": "AC50", "setting": "[2]", "value": "6.37 µM (active)"}, {"measurement": "outcome", "setting": "[11]", "value": "inactive"}, {"measurement": "outcome", "setting": "[3]", "value": "inactive"}]}
{"smiles": "CCCC1COC(Cn2cncn2)(c2ccc(Cl)cc2Cl)O1", "note": "(stereo not drawn)", "values": [{"measurement": "AC50", "setting": "[11]", "value": "16.6 µM (active)"}]}
{"smiles": "CC1=C(C(=O)Nc2ccccc2)SCCO1", "values": [{"measurement": "AC50", "setting": "[1]", "value": "17.5 µM (active)"}]}
{"smiles": "CC(C)Oc1cc(-n2nc(C(C)(C)C)oc2=O)c(Cl)cc1Cl", "values": [{"measurement": "outcome", "setting": "[12]", "value": "inactive"}]}
{"smiles": "CCNc1nc(Cl)nc(NC(C)C)n1", "values": [{"measurement": "AC50", "setting": "[1]", "value": "25 µM (active) and 8.22 µM (active)"}, {"measurement": "outcome", "setting": "[1]", "value": "inactive"}, {"measurement": "AC50", "setting": "[13]", "value": "8.64 µM (active)"}, {"measurement": "outcome", "setting": "[12]", "value": "inactive"}, {"measurement": "outcome", "setting": "[2]", "value": "inactive"}, {"measurement": "AC50", "setting": "[7]", "value": "4.96 µM (active) and 6.26 µM (active)"}, {"measurement": "outcome", "setting": "[7]", "value": "inactive"}]}
{"smiles": "CS/C(C)=N/OC(=O)N(C)SN(C)C(=O)O/N=C(\\C)SC", "values": [{"measurement": "AC50", "setting": "[11]", "value": "25 µM (active)"}]}
{"smiles": "CON(C)C(=O)Nc1ccc(Cl)c(Cl)c1", "values": [{"measurement": "AC50", "setting": "[1]", "value": "20.5 µM (active) [middle of 4 runs]"}, {"measurement": "AC50", "setting": "[2]", "value": "7.75 µM (active)"}]}
